# Source: ChEMBL document CHEMBL1961873, “Compounds: GSK PKIS; Assays: Nanosyn kinase panel” (2012)
# “And” between values parts separate entries of the source, which are not always exact repeats. Equal values may be shown once.
# Key:
# [1] = molecular target: Sphingosine kinase 1 (Homo sapiens) (UniProt Q9NYA1); details: at 1 µM;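 also: mean SPHK1 inhibition value reported from the GSK PKIS kinase panel screen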
# [2] = molecular target: T1, Sphingosine kinase 2 (Homo sapiens) (UniProt Q9NRA0); details: at 0.1 µM
# T1 sequence (whole entry): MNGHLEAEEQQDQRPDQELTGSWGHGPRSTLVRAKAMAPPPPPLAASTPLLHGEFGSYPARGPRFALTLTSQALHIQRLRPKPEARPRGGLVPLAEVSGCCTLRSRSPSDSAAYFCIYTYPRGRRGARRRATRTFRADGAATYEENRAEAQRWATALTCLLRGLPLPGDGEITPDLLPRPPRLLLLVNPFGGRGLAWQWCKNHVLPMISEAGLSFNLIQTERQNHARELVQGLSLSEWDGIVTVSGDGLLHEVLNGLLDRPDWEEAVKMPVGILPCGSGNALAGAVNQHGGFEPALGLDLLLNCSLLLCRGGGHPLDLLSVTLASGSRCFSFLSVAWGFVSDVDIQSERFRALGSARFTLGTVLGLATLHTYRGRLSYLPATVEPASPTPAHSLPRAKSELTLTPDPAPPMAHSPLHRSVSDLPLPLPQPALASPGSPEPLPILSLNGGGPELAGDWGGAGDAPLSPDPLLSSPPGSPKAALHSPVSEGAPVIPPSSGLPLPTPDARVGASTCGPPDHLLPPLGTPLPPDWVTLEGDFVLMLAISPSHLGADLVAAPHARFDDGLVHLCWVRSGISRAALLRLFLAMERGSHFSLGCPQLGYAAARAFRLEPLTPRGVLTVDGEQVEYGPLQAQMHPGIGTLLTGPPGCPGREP
# [3] = molecular target: T1, Sphingosine kinase 2 (Homo sapiens); details: at 1 µM
# [4] = molecular target: Casein kinase II subunit alpha (Homo sapiens) (UniProt P68400); details: at 0.1 µM
# [5] = molecular target: Casein kinase II subunit alpha (Homo sapiens) (UniProt P68400); details: at 1 µM
# [6] = molecular target: T2, Inhibitor of nuclear factor kappa-B kinase subunit alpha (Homo sapiens) (UniProt O15111); details: at 0.1 µM
# T2 sequence (whole entry): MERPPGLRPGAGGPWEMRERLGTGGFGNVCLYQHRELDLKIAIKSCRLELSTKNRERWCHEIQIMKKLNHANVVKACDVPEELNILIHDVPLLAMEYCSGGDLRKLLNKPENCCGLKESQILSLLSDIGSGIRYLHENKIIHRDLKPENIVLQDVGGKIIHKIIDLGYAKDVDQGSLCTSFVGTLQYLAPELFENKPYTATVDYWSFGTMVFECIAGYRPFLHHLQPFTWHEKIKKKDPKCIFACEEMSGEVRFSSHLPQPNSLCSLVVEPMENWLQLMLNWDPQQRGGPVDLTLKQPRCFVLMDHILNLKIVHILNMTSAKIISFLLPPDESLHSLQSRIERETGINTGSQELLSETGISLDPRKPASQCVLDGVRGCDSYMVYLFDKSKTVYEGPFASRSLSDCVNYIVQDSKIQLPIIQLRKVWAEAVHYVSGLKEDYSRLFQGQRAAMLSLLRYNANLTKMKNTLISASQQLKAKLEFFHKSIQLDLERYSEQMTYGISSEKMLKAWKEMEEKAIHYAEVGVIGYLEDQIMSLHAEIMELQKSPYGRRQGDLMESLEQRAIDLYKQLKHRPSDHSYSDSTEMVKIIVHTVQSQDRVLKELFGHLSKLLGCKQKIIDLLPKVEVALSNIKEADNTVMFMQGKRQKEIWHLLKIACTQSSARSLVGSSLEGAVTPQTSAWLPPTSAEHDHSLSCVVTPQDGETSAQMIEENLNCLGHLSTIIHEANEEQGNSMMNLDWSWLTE
# [7] = molecular target: T2, Inhibitor of nuclear factor kappa-B kinase subunit alpha (Homo sapiens); details: at 1 µM
# [8] = molecular target: T3, Inhibitor of nuclear factor kappa-B kinase subunit beta (Homo sapiens) (UniProt O14920); details: at 0.1 µM
# T3 sequence (whole entry): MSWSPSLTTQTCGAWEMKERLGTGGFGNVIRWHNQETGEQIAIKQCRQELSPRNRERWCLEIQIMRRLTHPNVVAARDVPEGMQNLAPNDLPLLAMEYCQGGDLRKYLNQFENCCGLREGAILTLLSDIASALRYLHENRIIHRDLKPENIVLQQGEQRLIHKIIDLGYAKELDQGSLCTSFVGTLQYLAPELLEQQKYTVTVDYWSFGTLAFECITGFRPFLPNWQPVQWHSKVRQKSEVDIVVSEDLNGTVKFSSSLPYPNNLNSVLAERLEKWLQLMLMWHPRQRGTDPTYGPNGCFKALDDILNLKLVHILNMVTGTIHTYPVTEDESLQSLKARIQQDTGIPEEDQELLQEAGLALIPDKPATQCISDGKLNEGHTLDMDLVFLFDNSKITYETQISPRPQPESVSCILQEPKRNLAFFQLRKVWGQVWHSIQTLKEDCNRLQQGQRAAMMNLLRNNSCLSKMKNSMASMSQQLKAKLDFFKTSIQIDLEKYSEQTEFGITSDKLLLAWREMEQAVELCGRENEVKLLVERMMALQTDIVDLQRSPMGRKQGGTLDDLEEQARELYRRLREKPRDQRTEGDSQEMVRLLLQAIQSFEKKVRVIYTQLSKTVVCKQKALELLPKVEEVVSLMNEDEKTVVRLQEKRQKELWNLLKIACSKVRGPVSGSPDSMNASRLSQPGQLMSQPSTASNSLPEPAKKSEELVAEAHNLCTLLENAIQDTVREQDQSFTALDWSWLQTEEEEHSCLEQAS
# [9] = molecular target: T3, Inhibitor of nuclear factor kappa-B kinase subunit beta (Homo sapiens); details: at 1 µM
# [10] = molecular target: T4, Inhibitor of nuclear factor kappa-B kinase subunit epsilon (Homo sapiens) (UniProt Q14164); details: at 0.1 µM
# T4 sequence (whole entry): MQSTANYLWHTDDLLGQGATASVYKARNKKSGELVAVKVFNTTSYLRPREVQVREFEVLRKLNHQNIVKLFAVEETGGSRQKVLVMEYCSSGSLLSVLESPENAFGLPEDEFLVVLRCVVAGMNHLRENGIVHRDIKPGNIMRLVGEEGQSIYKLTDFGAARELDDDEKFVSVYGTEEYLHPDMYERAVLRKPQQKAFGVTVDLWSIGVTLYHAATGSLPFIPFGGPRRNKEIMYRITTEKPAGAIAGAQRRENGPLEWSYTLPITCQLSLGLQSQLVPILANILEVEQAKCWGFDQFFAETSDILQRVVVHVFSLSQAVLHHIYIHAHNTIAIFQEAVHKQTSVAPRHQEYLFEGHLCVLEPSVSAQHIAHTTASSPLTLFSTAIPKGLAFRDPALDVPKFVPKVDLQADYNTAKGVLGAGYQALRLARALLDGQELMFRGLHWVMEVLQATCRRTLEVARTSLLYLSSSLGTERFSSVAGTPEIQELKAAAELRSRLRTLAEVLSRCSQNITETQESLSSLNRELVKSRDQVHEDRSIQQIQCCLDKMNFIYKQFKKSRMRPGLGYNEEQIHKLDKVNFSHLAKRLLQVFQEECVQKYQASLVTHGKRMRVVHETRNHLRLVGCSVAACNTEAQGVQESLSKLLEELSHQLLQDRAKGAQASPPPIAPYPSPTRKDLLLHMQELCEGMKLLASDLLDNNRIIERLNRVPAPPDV
# [11] = molecular target: T4, Inhibitor of nuclear factor kappa-B kinase subunit epsilon (Homo sapiens); details: at 1 µM
# [12] = molecular target: T5, Serine/threonine-protein kinase Nek1 (Homo sapiens) (UniProt Q96PY6); details: at 0.1 µM
# T5 sequence (whole entry): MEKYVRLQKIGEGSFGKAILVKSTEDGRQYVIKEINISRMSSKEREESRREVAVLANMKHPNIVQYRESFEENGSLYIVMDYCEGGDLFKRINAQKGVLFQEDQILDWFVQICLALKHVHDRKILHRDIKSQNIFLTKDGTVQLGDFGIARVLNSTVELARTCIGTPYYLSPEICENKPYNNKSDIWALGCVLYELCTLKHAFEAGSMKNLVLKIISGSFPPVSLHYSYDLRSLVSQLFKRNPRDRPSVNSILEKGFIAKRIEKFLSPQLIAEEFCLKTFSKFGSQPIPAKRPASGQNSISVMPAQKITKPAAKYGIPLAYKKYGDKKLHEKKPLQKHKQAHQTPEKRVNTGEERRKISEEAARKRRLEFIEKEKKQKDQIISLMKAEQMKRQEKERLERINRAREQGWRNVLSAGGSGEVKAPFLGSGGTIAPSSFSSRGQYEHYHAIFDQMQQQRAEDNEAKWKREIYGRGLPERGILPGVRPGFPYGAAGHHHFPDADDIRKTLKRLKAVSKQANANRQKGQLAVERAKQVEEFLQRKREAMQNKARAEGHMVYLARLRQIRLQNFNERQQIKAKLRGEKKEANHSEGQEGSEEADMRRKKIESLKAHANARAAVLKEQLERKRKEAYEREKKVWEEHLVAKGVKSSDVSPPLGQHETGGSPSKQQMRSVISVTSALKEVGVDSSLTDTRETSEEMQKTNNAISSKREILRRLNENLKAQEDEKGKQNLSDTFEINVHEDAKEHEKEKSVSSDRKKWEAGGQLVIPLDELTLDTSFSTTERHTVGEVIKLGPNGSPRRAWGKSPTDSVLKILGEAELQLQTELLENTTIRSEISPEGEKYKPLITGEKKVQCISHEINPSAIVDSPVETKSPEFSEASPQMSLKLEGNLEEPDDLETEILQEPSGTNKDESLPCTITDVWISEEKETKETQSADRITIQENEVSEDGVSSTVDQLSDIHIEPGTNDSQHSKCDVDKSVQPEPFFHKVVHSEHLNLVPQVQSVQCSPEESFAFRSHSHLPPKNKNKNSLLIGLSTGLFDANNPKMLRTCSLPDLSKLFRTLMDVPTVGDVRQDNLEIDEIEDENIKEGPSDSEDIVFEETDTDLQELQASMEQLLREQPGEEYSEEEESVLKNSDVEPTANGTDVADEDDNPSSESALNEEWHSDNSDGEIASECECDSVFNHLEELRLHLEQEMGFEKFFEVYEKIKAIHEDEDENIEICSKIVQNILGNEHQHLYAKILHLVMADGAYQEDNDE
# [13] = molecular target: T5, Serine/threonine-protein kinase Nek1 (Homo sapiens); details: at 1 µM
# [14] = molecular target: T6, Serine/threonine-protein kinase Nek2 (Homo sapiens) (UniProt P51955); details: at 0.1 µM
# T6 sequence (whole entry): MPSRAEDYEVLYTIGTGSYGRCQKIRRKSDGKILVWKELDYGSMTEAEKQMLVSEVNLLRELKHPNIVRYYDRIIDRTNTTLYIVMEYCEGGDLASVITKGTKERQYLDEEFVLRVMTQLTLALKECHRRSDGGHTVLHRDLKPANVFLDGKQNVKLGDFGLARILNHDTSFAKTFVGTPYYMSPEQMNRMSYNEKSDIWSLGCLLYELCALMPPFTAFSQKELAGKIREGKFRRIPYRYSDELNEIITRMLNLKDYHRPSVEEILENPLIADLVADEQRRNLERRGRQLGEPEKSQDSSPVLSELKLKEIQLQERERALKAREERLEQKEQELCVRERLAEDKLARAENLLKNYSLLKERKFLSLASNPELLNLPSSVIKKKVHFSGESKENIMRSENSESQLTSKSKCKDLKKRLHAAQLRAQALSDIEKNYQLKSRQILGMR
# [15] = molecular target: T6, Serine/threonine-protein kinase Nek2 (Homo sapiens); details: at 1 µM
# [16] = molecular target: Serine/threonine-protein kinase Nek6 (Homo sapiens) (UniProt Q9HC98); details: at 0.1 µM
# [17] = molecular target: Serine/threonine-protein kinase Nek6 (Homo sapiens) (UniProt Q9HC98); details: at 1 µM
# [18] = molecular target: Serine/threonine-protein kinase Nek7 (Homo sapiens) (UniProt Q8TDX7); details: at 0.1 µM
# [19] = molecular target: Serine/threonine-protein kinase Nek7 (Homo sapiens) (UniProt Q8TDX7); details: at 1 µM
# [20] = molecular target: T7, Serine/threonine-protein kinase Nek9 (Homo sapiens) (UniProt Q8TD19); details: at 0.1 µM;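 also: reported value is the mean percent inhibition of NEK9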
# T7 sequence (whole entry): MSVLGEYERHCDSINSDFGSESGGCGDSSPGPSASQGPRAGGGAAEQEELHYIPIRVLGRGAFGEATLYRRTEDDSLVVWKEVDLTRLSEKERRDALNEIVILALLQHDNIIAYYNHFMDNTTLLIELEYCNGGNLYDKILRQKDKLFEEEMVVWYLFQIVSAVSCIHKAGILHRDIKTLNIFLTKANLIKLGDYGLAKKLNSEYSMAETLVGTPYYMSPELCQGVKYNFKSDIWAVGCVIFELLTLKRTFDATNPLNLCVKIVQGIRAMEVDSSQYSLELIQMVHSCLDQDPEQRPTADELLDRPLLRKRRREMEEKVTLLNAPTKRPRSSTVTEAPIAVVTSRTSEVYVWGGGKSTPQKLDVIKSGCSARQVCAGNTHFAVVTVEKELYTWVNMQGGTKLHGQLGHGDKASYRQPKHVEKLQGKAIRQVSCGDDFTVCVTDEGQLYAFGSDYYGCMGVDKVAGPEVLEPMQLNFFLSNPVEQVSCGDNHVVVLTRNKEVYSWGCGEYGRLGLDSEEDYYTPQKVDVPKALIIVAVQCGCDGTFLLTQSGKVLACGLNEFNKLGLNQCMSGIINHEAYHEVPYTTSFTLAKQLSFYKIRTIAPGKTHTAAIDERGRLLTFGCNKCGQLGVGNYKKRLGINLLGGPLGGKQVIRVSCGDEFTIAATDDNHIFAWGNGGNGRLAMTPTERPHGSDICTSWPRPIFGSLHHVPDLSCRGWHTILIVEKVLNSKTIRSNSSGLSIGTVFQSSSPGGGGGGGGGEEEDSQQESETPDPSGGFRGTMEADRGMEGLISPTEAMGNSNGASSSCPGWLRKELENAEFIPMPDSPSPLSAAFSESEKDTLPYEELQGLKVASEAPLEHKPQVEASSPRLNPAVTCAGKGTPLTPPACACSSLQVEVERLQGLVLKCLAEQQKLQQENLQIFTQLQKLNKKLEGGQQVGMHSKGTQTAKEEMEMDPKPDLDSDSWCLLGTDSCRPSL
# Sequence of Serine/threonine-protein kinase Nek6 (Homo sapiens) (Q9HC98 whole entry): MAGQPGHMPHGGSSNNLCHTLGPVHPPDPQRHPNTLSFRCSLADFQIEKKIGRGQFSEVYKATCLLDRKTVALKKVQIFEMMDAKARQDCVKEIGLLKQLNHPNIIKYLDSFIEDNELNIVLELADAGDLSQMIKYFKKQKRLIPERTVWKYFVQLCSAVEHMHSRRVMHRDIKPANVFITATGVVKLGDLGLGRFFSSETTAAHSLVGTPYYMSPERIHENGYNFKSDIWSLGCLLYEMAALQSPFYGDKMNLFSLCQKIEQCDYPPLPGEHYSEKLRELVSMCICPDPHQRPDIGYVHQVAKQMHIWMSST
# Sequence of Serine/threonine-protein kinase Nek7 (Homo sapiens) (Q8TDX7 whole entry, looked up): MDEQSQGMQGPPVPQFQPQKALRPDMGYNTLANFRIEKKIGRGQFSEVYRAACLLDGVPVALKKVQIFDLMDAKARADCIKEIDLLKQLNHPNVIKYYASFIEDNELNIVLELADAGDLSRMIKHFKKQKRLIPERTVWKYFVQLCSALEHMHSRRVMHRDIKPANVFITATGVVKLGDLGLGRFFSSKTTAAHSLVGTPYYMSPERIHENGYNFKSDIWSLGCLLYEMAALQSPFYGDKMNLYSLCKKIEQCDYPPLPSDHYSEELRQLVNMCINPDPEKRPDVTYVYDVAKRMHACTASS
# Sequence of Casein kinase II subunit alpha (Homo sapiens) (P68400 whole entry, looked up): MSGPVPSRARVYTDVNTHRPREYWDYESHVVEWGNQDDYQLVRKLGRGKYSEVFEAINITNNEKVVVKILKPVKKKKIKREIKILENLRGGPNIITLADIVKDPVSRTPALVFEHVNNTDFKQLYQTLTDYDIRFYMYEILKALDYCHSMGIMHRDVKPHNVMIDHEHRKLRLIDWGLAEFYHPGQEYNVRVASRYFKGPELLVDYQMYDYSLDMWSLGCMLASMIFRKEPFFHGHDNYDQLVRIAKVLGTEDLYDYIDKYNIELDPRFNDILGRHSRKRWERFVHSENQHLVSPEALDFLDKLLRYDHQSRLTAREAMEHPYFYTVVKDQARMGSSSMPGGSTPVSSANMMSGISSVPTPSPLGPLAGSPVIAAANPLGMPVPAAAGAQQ
# Sequence of Sphingosine kinase 1 (Homo sapiens) (Q9NYA1 whole entry): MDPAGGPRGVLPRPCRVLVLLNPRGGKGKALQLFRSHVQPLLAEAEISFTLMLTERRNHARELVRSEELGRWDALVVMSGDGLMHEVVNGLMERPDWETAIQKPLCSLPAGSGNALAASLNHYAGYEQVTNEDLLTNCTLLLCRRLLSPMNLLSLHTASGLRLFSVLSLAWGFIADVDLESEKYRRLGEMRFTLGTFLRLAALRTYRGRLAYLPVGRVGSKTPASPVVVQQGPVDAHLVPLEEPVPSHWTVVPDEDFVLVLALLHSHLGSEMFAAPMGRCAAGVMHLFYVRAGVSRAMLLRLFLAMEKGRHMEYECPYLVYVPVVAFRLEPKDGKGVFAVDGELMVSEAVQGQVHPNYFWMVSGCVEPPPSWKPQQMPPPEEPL
structure (smiles),measurement,setting,value
CN1CCC(C(=O)Nc2n[nH]c3nc(-c4ccc(O)cc4)c(Br)cc23)CC1,inhibition,[1],0.24% and -1.35%
same,inhibition,[2],0.67% and 1.32%
same,inhibition,[3],1.49% and 0%
same,inhibition,[4],6.41% and 0.96%
same,inhibition,[5],13.3% and 1.03%
same,inhibition,[6],1.72% and -1.22%
same,inhibition,[7],-1.54% and 2.39%
same,inhibition,[8],6.9% and 3.32%
same,inhibition,[9],12.8% and 4.3%
same,inhibition,[10],8.54% and 3.19%
same,inhibition,[11],9.87% and 4.68%
same,inhibition,[12],2.56% and 2.33%
same,inhibition,[13],5.56% and 3.3%
same,inhibition,[14],4.35% and 2.88%
same,inhibition,[15],2.67% and 2.08%
same,inhibition,[16],3.12% and 2.62%
same,inhibition,[17],6.77% and 0.79%
same,inhibition,[18],7.02% and 1.88%
same,inhibition,[19],10% and 8.97%
same,inhibition,[20],9.98% and 4.62%
